Screen size: about 1,400 compounds; about 560 (40%) were called active. The set was probably picked from earlier hits. The list shows a part of the results. A number with no mark means an inactive call.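 The calls were made as follows: active = mean inhibition over duplicate tests at 10 µM above 50%; inactive = the rest.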

The assay is described as follows: ASC/caspase-1 reporter retest in S. cerevisiae at one dose, specificity check for NALP1 project (AID 488857). The settings on record: S. cerevisiae ASC/Caspase-1, beta-galactosidase luminescence, 24 h; at 10 µM; hits give high values.
As to `CCCCCC(=O)Nc1ccc2oc(-c3cccnc3)nc2c1`, the inhibition (commonly the share of the control response that was lost under treatment) was 58.5% (active).

For `Cc1cccc(C)c1OCC(=O)Nn1c(=O)[nH]c2ccccc2c1=O`, the inhibition was 34.9%.

Consider `Cc1cc2ccccc2n1CCNCc1c(C(=O)N2CCOCC2)nc2ccccn12`, for which the inhibition is 21.8%.

For `COCCCN(CCCN)Cc1ccco1`, the inhibition is 74.1% (active).

`CCN(CC)S(=O)(=O)c1ccc2oc(C(=O)NC3CCCc4ccccc43)c(C)c2c1` (stereo not given): the inhibition is 23.3%.

As to `CCc1cccc2c(C(=O)COC(=O)c3ccc([N+](=O)[O-])s3)c[nH]c12`, the inhibition was 95.7% (active).

`CCCSc1nnc(C(C)C)n1N`: the inhibition was 26.2%.

Consider `CC(=O)Nc1ccc2nc(CN3CCC(CO)(CCc4ccccc4)CC3)ccc2c1`, for which the inhibition is 36.4%.

In the case of `O=C(c1ccccc1-c1ccccc1)N1CCN(c2ccccn2)CC1`, the inhibition is 35.6%.

With `COC(=O)c1sccc1N/N=C(\C)c1ccc(F)c(Cl)c1`, the inhibition was 36%.

With `CC(C)OC(=O)COc1ccc(-c2ccccc2)cc1`, the inhibition was 47.1%.

As to `CC1CCCN(CCC(=O)c2ccc(Br)cc2)C1` (stereo not given), the inhibition was 45.8%.

As for `CC1=NNC(=O)/C1=C\c1cn(-c2ccccc2)nc1-c1cccs1`, the inhibition was 89.6% (active).

Turning to `C=CCn1c(CNC(=O)c2cccs2)nnc1SCC(=O)Nc1ccc(C(=O)O)cc1`, the inhibition is 28.1%.

In the case of `COc1ccc(C)cc1NC(=O)c1ccc(OC(F)F)cc1`, the inhibition is 66.2% (active).

`Clc1ccc(OCCOCCN2CCc3ccccc3C2)c(Cl)c1`: the inhibition was 58.2% (active).

Consider `Cc1nc2ccc(NC(=O)c3cc([N+](=O)[O-])cc([N+](=O)[O-])c3Cl)cc2s1`, for which the inhibition is 42.2%.

Consider `CCOc1ccccc1NC(=O)/C=C/C(N)=O`, for which the inhibition is 59.4% (active).

As for `O=[N+]([O-])c1cc(Cc2ccccc2)cc(C=Nc2ccc(N3CCOCC3)cc2)c1O`, the inhibition was 51.5% (active).

For the compound `CCC(C)NC(=O)c1cc2cc3ccc(OC)cc3nc2s1` (stereo not given), the inhibition is 56.8% (active).

Regarding `CCCc1cc(C(=O)Nc2cccc(Cl)c2)no1`, the inhibition is 81.6% (active).

For the compound `NC(C(=O)O)C1CC(Cl)=NO1` (stereo not given), the inhibition is 59.1% (active).

As for `CC/C(=N\NC(=O)c1ccccc1Cl)c1ccc(Br)s1`, the inhibition is 38.1%.

In the case of `Cc1ccc(N/C=C/C(=O)C(C)(C)C)c(O)c1`, the inhibition was 34.2%.

For `C/C(=N\NC(=O)Nc1ccccc1)c1ccccc1`, the inhibition was 41.4%.

On to `COc1cccc(/C=N/NC(=O)CCc2c(C)n[nH]c2C)c1`, for which the inhibition was 30.6%.

`Fc1ccc(N2CCN(Cc3cnc(Oc4ccc(Br)cc4)s3)CC2)cc1`: the inhibition was 14.7%.

`FC(F)(F)C(F)(F)c1nnc2ccc(-n3ccnc3)nn12`: the inhibition was 33.5%.

`Cc1ccc2oc(-c3ccc(NC(=O)c4cccnc4)cc3)nc2c1`: the inhibition was 46.7%.

With `CC1=CCC2C(=O)N(Cc3ccccc3)C(=O)C2C1` (stereo not given), the inhibition is 33.4%.

Consider `COc1ccc(/C=C2/CCc3ccccc3C2=O)cc1OC`, for which the inhibition is 61.4% (active).

For `CC(OC(=O)Cc1c(F)cccc1Cl)C(=O)NCCC1=CCCCC1` (stereo not given), the inhibition is 46.8%.

As to `Cc1sc(NC(=O)c2ccco2)nc1-c1ccccc1`, the inhibition was 79% (active).

`CC(NC(=O)/C(C#N)=C/c1ccc(Cl)c([N+](=O)[O-])c1)c1ccccc1` (stereo not given): the inhibition was 62.2% (active).

Turning to `CC1=CC(C)(C)Nc2ccc(OC(=O)C(C)N3C(=O)c4ccccc4C3=O)cc21` (stereo not given), the inhibition was 39.1%.

For the compound `CCOC(=O)C(C(=O)OCC)C(C(=O)OCC)N1CCOCC1` (stereo not given), the inhibition was 53.2% (active).

As for `O=[N+]([O-])/C=C/c1ccc2c(ccn2Cc2ccccc2)c1`, the inhibition was 98.8% (active).

`O=C1C2C(C(=O)N1/N=C/c1ccc([N+](=O)[O-])o1)C1C=CC2C12CC2` (stereo not given): the inhibition is 38.2%.

In the case of `Cc1cc(C)cc(NS(=O)(=O)c2ccc(NC(=O)C3CCCCC3C(=O)O)cc2)c1` (stereo not given), the inhibition is 26.8%.

Take `C/C(=N\Nc1nc2c(s1)CCCC2)c1ccccc1`: the inhibition is 37.2%.

For the compound `O=C(N/N=C/c1cc2c3c(c1O)CCCN3CCC2)c1ccccc1O`, the inhibition was 34.8%.

Regarding `COc1cccc(C(=O)N2CCCC(c3nc(-c4cccs4)no3)C2)c1` (stereo not given), the inhibition was 22.3%.

For `CC1CCCN(CCCOc2ccc(Cl)cc2Br)C1` (stereo not given), the inhibition is 64.8% (active).

In the case of `CCOc1c(Cl)cc(CNCC(C)C)cc1OC`, the inhibition was 50% (active).

Regarding `CCOC(=O)c1cc(-c2ccccc2)n(CCC(=O)N2CCN(c3ccccn3)CC2)c1C`, the inhibition was 32.7%.

Regarding `O=[N+]([O-])c1ccc2nc(-c3ccccn3)[nH]c2c1`, the inhibition is 70% (active).

With `Cn1nc(NC(=O)C(C)(C)C)c2c(F)cccc21`, the inhibition is 23.4%.

Consider `CN1CCN(C(=S)Nc2ccc(Cl)c(Cl)c2)CC1`, for which the inhibition is 31.7%.

Take `CSc1ccc(CN(C)CC(=O)Nc2ccc(C)cc2Br)cc1`: the inhibition was 52.6% (active).

Consider `CC1=C(C(=O)Nc2ccc(Cl)cc2)C(c2ccco2)NC(=O)N1` (stereo not given), for which the inhibition was 15.8%.

Turning to `O=C(c1ccc2c(Cl)c3c(nc2c1)CCCC3)N1CCN(c2ccc(F)cc2)CC1`, the inhibition is 61.5% (active).

Consider `CCC(C)c1ccccc1NC(=O)CN1CCN(C/C=C/c2ccccc2)CC1` (stereo not given), for which the inhibition is 55% (active).

Take `CCc1cccc2c(C(=O)COC(=O)c3ccccc3)c[nH]c12`: the inhibition is 43.6%.

For the compound `COc1ccccc1OCC(=O)NCCSCc1ccc(Cl)cc1`, the inhibition is 64.2% (active).

Turning to `O=C(NCCc1csc(-c2ccccc2)n1)c1ccc(Br)o1`, the inhibition is 62.4% (active).

Turning to `O=C(O)CCCCc1nc2ccccc2s1`, the inhibition was 32%.

As for `CCSc1ncc(/C=N/Nc2ccccc2)n1C`, the inhibition was 75.3% (active).

Consider `Cc1ccc(C(=O)/C=C/c2cn(CC(O)CN3CCOCC3)c3ccccc23)cc1` (stereo not given), for which the inhibition is 52.7% (active).

For `CN1c2ccccc2Sc2cc(N)ccc21`, the inhibition was 87.7% (active).

For `Cc1ccc2nc(N(CCCN(C)C)C(=O)CCc3ccccc3)sc2c1`, the inhibition was 54.9% (active).

`CN(C)c1ccc(/C=C/c2ccc3ccccc3[n+]2C)cc1`: the inhibition is 96.8% (active).

On to `O=C(OCCN1CCCCC1)c1cc2ccccc2o1`, for which the inhibition is 18.4%.

For `CCC(=O)Nc1cccc(-c2nc3ccccc3o2)c1`, the inhibition was 78.7% (active).

Turning to `CCCCN(C)C(=O)c1nc2ccccn2c1CNCCCn1ncc2ccccc21`, the inhibition is 33.2%.

On to `Cc1ccc(NC(=O)N(C2CCCCC2)C(C)c2cccnc2)cc1C` (stereo not given), for which the inhibition is 48.4%.

Consider `COc1cc(C2Nc3ccccc3C(=O)N2c2ccccc2)ccc1O` (stereo not given), for which the inhibition is 15.1%.

In the case of `C=C(C)C(=O)Nc1cccc(C(C)=O)c1`, the inhibition was 38.2%.

Take `C=CCOc1ccc2ccccc2c1/C=N/O`: the inhibition is 64.3% (active).

Turning to `COC(=O)c1ccc(C(=O)OC)c(NC(=O)CN2CCN(c3ccccc3OC)CC2)c1`, the inhibition was 49.2%.

Take `CC(C)NC(=O)CSc1nc(-c2ccccc2)cs1`: the inhibition was 52% (active).

Regarding `CCCNC(=O)c1nnsc1S(=O)c1ccc(Cl)cc1` (stereo not given), the inhibition is 96.7% (active).

`CC(C)Cn1c(CN(Cc2ccccc2)Cc2ccccc2)nc2c1c(=O)n(C)c(=O)n2C`: the inhibition was 35.6%.

With `Clc1ccc(N2CCN(c3cnc4ccccc4n3)CC2)cc1`, the inhibition is 29.9%.

On to `CC1=CC2=NC(=O)/C(=C\c3cccn3CCOc3cccc(C)c3)C(=N)N2O1`, for which the inhibition was 85.1% (active).

With `CCCn1c(-c2cccnc2Cl)nc2cc(Cl)c(Cl)cc21`, the inhibition was 47.9%.

Take `O=C(Nc1nccs1)c1sc2ccccc2c1Cl`: the inhibition was 80.7% (active).

On to `COc1cc(Br)cc(C=Nc2cccc(C(F)(F)F)c2)c1O`, for which the inhibition is 30%.

For `O=C(COC(=O)CCC1CCCCC1)Nc1ccc(OC(F)F)cc1`, the inhibition is 23.5%.

Consider `CCC(C(=O)NCc1ccco1)N(C(=O)CNS(=O)(=O)c1ccccc1)c1ccc(OC)cc1` (stereo not given), for which the inhibition was 32.8%.

With `COc1ccc(C(=O)c2c(C(F)(F)F)oc3c2C(=O)c2ccccc2C3=O)cc1`, the inhibition is 20.5%.

As to `Cn1nc(-c2ccc(Cl)cc2)nc2c(=O)n(C)c(=O)nc1-2`, the inhibition is 97.8% (active).

For the compound `CCOC(=O)c1[nH]c2ccc(Br)cc2c1NC(=O)CCN1CCC(C)CC1`, the inhibition is 40%.

Turning to `CCOC(=O)C1(Cc2ccc(OC)cc2)CCN(C(=O)CCc2cnccn2)CC1`, the inhibition was 20.9%.

As to `CC(C)c1ccc(CN2CCN(C(=O)CCl)CC2)cc1`, the inhibition is 35.6%.

As for `O=C(/C=C/c1cccc([N+](=O)[O-])c1)c1ccco1`, the inhibition is 36%.

In the case of `Cc1ccc(OC(=S)Nc2ccc(O)cc2)cc1`, the inhibition is 88.4% (active).

`CCN1/C(=C/C=C/C=C/c2sc3ccccc3[n+]2CC)Sc2ccccc21`: the inhibition is 41%.

`CC(=O)N1CC[n+]2c(-c3ccc(Cl)cc3Cl)csc21`: the inhibition is 23.9%.

Take `OCCNc1c2ccccc2nc2c(F)c(F)c(F)c(F)c12`: the inhibition is 23.1%.

Regarding `CCCOc1ccccc1NC(=O)/C=C/C(N)=O`, the inhibition was 58% (active).

With `Nc1c2c(nc3sc4c(c13)CCCC4)CCCCCC2`, the inhibition is 48.9%.

On to `Cc1cccc(Cn2c(C(C)(C)C)cc3cccnc32)c1`, for which the inhibition is 47.4%.

As for `O=C1c2ccsc2SCCN1Cc1c(Cl)cccc1Cl`, the inhibition is 56.2% (active).

For `Cc1cc(Br)ccc1OCCCCN1CCC(C)CC1`, the inhibition was 60.4% (active).

As for `COC(=O)c1ccc(NC(=O)CN2C(=O)CNC2=O)cc1`, the inhibition was 30.4%.

On to `CC(C)(CN1CCN(Cc2ccccc2)CC1)NS(=O)(=O)c1ccc(Cl)cc1`, for which the inhibition was 41.8%.

Consider `CCOc1ccccc1C1CC(=O)NC(SCC(=O)Nc2nccs2)=C1C#N` (stereo not given), for which the inhibition was 10.7%.

As for `Cc1nc2cc(-c3ccc(Cl)cc3)nn2c(C)c1CCC(=O)NC(C)c1ccc2c(c1)OCCO2` (stereo not given), the inhibition is 49%.

`Cc1cc(N2CCOCC2)n2ncc(-c3ccccc3)c2n1`: the inhibition is 71.5% (active).

On to `COC(=O)/C=C/C(=O)N1CCN(c2cccc(Cl)c2)CC1`, for which the inhibition was 62.8% (active).

The values above are taken from PubChem BioAssay AID488857 (Sanford-Burnham Center for Chemical Genomics, 2010).
